Structures are written as SMILES.

For the assay, the target named is Hexose transporter 1 (Plasmodium falciparum) (UniProt O97467). The assay is described as follows: ST_JUDE_LEISH: Cytotoxicity at 2uM final concentration against transgenic Leishmania Mexicana promastigotes LmPfHT that are glucose transport deficient and complemented with the Plasmodium falciparum hexose transporter. Activity is measured by DNA content using SYBR green in vitro. The assay is classed as functional.
As for `Cc1[nH]c(C)c(C(F)(F)F)c(=O)c1-c1ccc(Oc2ccc(OC(F)(F)F)cc2)cc1`, the inhibition worked out at 2.31%. Then `O=C(/C=C/c1ccc(Cl)c(Cl)c1)NCCCCCN1CCC(NC(=S)Nc2ccc(F)cc2F)CC1`, with 14.9%; and `Nc1c2c(nc3ccc(NC(=O)CCCc4ccccc4)cc13)CCCC2`, with 1.78%; and `Nc1nc(N)c2cc(NS(=O)(=O)c3ccc(-c4ccccc4)cc3)ccc2n1`, with 3.47%. `CCNc1cc(C(=O)N[C@@H](Cc2ccccc2)[C@H](O)CNC(C)(C)Cc2cccc(Cl)c2)cc(N2CCCCS2(=O)=O)c1`: the inhibition amounted to 1.94%. For the compound `CCNc1cc(C(=O)N[C@@H](Cc2ccccc2)[C@H](O)CNC(C)(C)Cc2ccccc2)cc(N2CCCC2=O)c1`, the inhibition amounted to 0.61%. Then `O=C(CCc1c[nH]cn1)Nc1ccc(-c2ccc(-c3nc4ccccc4[nH]3)cc2)cc1`, with 16.7%; and `CN(C)CCCNc1ncnc2c1[nH]c1ccc(F)cc12`, with 7.08%; and `CC1CN(Cc2cccc(-c3ccc(-c4nc5ccccc5[nH]4)cc3)c2)CC(C)O1` (stereo not given), with 4.42%. With `CN(Cc1cccc(F)c1)C1CCCN(c2cc(NC(=O)c3ccccc3)ccn2)C1` (stereo not given), the inhibition is 4.07%. As for `COC(=O)C(=C(C)C)N1C(=O)[C@@H](NC(=O)OCc2ccccc2)[C@H]1SS[C@@H]1[C@H](NC(=O)OCc2ccccc2)C(=O)N1C(C(=O)OC)=C(C)C`, the inhibition was -0.42%.

For `CC(=O)Nc1cccc(C(=O)Nc2cccc(-c3ccc(-c4nc5cccc(C)c5[nH]4)cc3)c2)c1`, the inhibition turned out to be 1.27%. With `Cc1nnnn1-c1ccc(C(=O)N2CCC3(CC2)CN(Cc2ccc(Cl)c(Cl)c2)C(=O)O3)cc1`, the inhibition came to 8.51%. Regarding `COc1cccc(CN2CCCN(Cc3cccc(NC(=O)c4cc5ccccc5s4)c3)CC2)c1`, the inhibition was found to be 4.66%. For `CC(=O)Nc1ncc(C(=O)Nc2cccc(-c3ccc(-c4nc5cc(F)ccc5[nH]4)cc3)c2)s1`, the inhibition was found to be 1.84%. Regarding `CN(C)CCOc1cc(NC(=O)Nc2ccc(Cl)cc2C(F)(F)F)ccc1I`, the inhibition was 1.15%. The figure for `CCc1ccccc1N=C1c2c(cccc2[N+](=O)[O-])C(=O)C1C(C)=O` (stereo not given) is -1.21%; for `O=C(O)C[C@H](NC(=O)[C@@H]1CCCN1C(=O)c1cccc(-c2ccc(Cl)c(Cl)c2)c1)C(=O)O` it is 0.14%; for `O=C(/C=C/c1ccc(Cl)c(Cl)c1)NCCCCCN1CCCN(C(=O)Nc2cccc(F)c2)CC1` it is 0.29%. Take `Clc1cccc(C=NNc2nc(=Nc3ccccc3)[nH]c(=Nc3ccccc3)[nH]2)c1`: the inhibition came to 5.13%. The figure for `O=C(/C=N/O)Nc1ccccc1[N+](=O)[O-]` is 0.8%; for `CCNc1cc(C)nc(Nc2ccc(NC(=O)c3ccco3)cc2)n1` it is 3.53%. The figure for `Cc1ccccc1CN1CCCN(Cc2ccc(C(=O)Nc3ccc(C(C)(C)C)cc3)cc2)CC1` is 3.39%; for `O=S(=O)(Nc1ccc2nccc(N3CCNCC3)c2c1)c1ccc2oc3ccccc3c2c1` it is 6.5%. The figure for `CC(C)(CNCc1ccc(Cl)c(Cl)c1)c1nc(-c2ccc(Cl)c(O)c2)c(-c2ccncc2)[nH]1` is 3.02%; for `CCOCCCn1c(=N)c(C(=O)NCc2ccc(F)cc2)cc2c(=O)n3cccc(C)c3nc21` it is 10.1%. Regarding `Clc1ccc(Nc2nc3ccc(Cl)cc3nc2Nc2ccc(Cl)cc2)cc1`, the inhibition amounted to 6.73%. Take `Cc1nc(-c2cccc(C(=O)NC3CCC(CCN4CCc5ccc(-c6cccnc6)cc5CC4)CC3)c2)no1` (stereo not given): the inhibition came out at 2.55%. Regarding `FC(F)(F)c1ccc2[nH]c(-c3cccc(-c4ccc(CNCCc5ccncc5)cc4)c3)nc2c1`, the inhibition turned out to be 0.52%. Turning to `COc1cc(F)c2ncc(C#N)c(CCN3CCC(NCc4ccc5c(c4)OCCO5)CC3)c2c1`, the inhibition is 95.1%.

As for `CCN1CCN(CCCNc2c3ccc(Cl)cc3nc3ccc(O)cc23)CC1`, the inhibition is 0.02%.

`Cc1ccccc1CN1CCCN(Cc2ccc(C(=O)Nc3ccc(Cl)cc3)cc2)CC1`: the inhibition is 6.18%.

Turning to `O=C(/C=C/c1ccc(Cl)c(Cl)c1)N1CCC(CNCc2cccc3cc[nH]c23)CC1`, the inhibition is 0.75%. With `O=C(Nc1cccnc1)c1cn(-c2ccccc2)nc1-c1cccs1`, the inhibition came to 1.81%. The figure for `CN1CCCC(CN2CCN(Cc3ccc(-c4ccc(-c5nc6cc(F)ccc6[nH]5)cc4)cc3)CC2)C1` (stereo not given) is 4.45%; for `O=C(NCCCN1CCN(c2cccc(Cl)c2)CC1)c1ccc(-c2nc3cc(Cl)c(Cl)cc3[nH]2)c(F)c1` it is 1.4%; for `Cc1ccc2nc(N/C(N)=N/C(=O)NC3CCCCC3)nc(C)c2c1` it is 4.89%. Then `O=C(Nc1ccc2c(c1)OCO2)c1cc(-c2cccnc2)nc2ccc(Cl)cc12`, with 0.67%.

Regarding `COc1cc(CNc2ncc(-c3ccsc3)c(-c3nccs3)n2)cc(OC)c1`, the inhibition was found to be 1.49%. On to `CCOC(=O)c1[nH]c2ccc(F)cc2c1NC(=O)CN1CCN(c2cccc(C(F)(F)F)c2)CC1`, for which the inhibition was 0.43%.

As usually defined, the inhibition is the drop in the measured response relative to a control, in per cent.

These data come from ChEMBL document CHEMBL3433997, “St. Jude Leishmania screening dataset” (2016).
